Measurements from PubChem BioAssay.
Active and inactive are the calls of the source. Unless noted, the rule behind the calls is not given here.

Key:
[1] = test system: XIP peptide (Xip251-270) binding; assay: small-molecule binders of XIP peptide, primary screen, biochemical, small-molecule microarray, fluorescence 635/667 nm, 0.1 µg/mL protein (AID 1182); settings: fluorescent protein binding, 635 nm, higher = more signal, called active from +8 up or from −8 down
XIP peptide (Xip251-270) = assay: small-molecule binders of XIP peptide, primary screen, biochemical, small-molecule microarray, fluorescence 635/667 nm, 0.5 µg/mL protein (AID 1183); settings: small-molecule microarray binding, fluorescence 635 nm; higher = more signal
[2] = Plasmodium falciparum growth inhibition, primary screen, strain 3D7, DAPI fluorescence, 100 nL (AID 1184);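 note: parasites grown inside human red blood cells in medium with human serum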; settings: P. falciparum 3D7 growth, 3 d, higher = more signal
[3] = biological target: Homeobox protein Hox-A13 (Mus musculus) (UniProt Q62424); assay: inhibitors of HoxA13-DNA binding, primary screen, biochemical, fluorescence polarization, labeled oligonucleotide (AID 1185); settings: 15 min, higher = more signal, called active from +8 up or from −8 down
[4] = inhibitors of hydroxyurea-induced Chk1 phosphorylation, primary screen, imaging, HeLa, phospho-Chk1 antibody, percent positive cells (AID 1186); settings: hydroxyurea-induced phospho-Chk1 immunofluorescence imaging, higher = more signal
[5] = inhibitors of hydroxyurea-induced Chk1 phosphorylation, primary screen, imaging, HeLa, phospho-Chk1 nuclear intensity (AID 1187); settings: hydroxyurea-induced phospho-Chk1 immunofluorescence imaging, higher = more signal

Chain of Homeobox protein Hox-A13 (Mus musculus) (Q62424 whole entry, looked up): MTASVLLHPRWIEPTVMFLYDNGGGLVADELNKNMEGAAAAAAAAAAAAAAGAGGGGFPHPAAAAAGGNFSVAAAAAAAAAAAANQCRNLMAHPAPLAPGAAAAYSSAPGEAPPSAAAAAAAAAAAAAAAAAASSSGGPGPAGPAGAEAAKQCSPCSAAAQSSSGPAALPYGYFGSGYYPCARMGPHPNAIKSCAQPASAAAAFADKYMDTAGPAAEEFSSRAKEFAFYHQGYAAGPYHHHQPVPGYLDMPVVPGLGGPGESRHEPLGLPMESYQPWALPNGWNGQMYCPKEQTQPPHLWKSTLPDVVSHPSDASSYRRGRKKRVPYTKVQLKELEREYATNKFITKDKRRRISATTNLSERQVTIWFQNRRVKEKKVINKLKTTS

Structure (SMILES) | composite z-score [1] | composite z-score (XIP peptide (Xip251-270)) | z-score [2] | z-score [3] | z-score [4] | z-score [5]
CCOC(=O)C[C@H]1[C@H](OC(=O)Cc2ccc3c(c2)OCO3)[C@@H](NC(=O)C2CCCCC2)c2cc(OCCCO)ccc2N1C(=O)Cc1ccc(OC)cc1 | -0.219 (inactive) | 0.128 | -0.383 | -2 (inactive) | -0.585 (inactive) | -0.868 (inactive)
N#Cc1ccc(NN2C(C(O)C3CCCCC3)C=CC3C(=O)N(c4ccccc4)C(=O)C32)cc1 (centres undefined) | 0.769 (inactive) | 0.694 | 0.898 | -2.14 (inactive) | -0.14 (inactive) | -0.0947 (inactive)
CCCCC=C[C@@H](NC(=O)c1ccc(C(=O)OC)cc1)c1ccccc1 | 2.97 (inactive) | 0.0677 | -1.38 | -4.21 (inactive) | 0.492 (inactive) | 0.256 (inactive)
Cc1ccc([C@H]2[C@H](C(=O)O)[C@H](Sc3ccccc3)[C@@H](C(C)C)N2S(=O)(=O)c2ccc(C)cc2)cc1 | 2.49 (inactive) | 0.787 | -0.619 | -6 (inactive) | 0.237 (inactive) | -0.0069 (inactive)
CC(C)N1C(=O)c2ccccc2[C@@H](C(=O)NCCCN(C)C)[C@@H]1c1ccc(CO)cc1 | -0.361 (inactive) | -0.428 | -1.26 | -2.54 (inactive) | -0.0028 (inactive) | -0.321 (inactive)
CCCCC(CC)C(O)C1C=CC2C(=O)N(c3ccccc3)C(=O)C2N1Nc1ccccc1 (centres undefined) | -0.147 (inactive) | 0.216 | -0.392 | -1.89 (inactive) | -0.335 (inactive) | -0.23 (inactive)
[N-]=[N+]=NCc1ccccc1[C@H]1OC(c2ccc(OCCCO)cc2)=N[C@@]1(CCS(=O)(=O)c1ccccc1)C(=O)N1CCOCC1 | 1.53 (inactive) | 0.768 | -2.22 | -3.2 (inactive) | -0.0312 (inactive) | 0.246 (inactive)
O=C1N(CCS(=O)(=O)c2ccccc2)Cc2ccccc2[C@H]2OC(c3ccc(OCCCO)cc3)=N[C@@]12CCS(=O)(=O)c1ccccc1 | 2.05 (inactive) | 0.81 | -2.09 | -0.483 (inactive) | -0.44 (inactive) | -0.346 (inactive)
CCCCCN1CC=CC23O[C@@H]4/C=C\CCCOC(=O)C4[C@H]2C(=O)N(CCCCCCO)[C@@H]3C1=O (some centres undefined) | 0.403 (inactive) | -0.0516 | -1.13 | -5.27 (inactive) | -0.792 (inactive) | -0.702 (inactive)
COC(=O)c1ccc(C(O)C2C=CC3C(=O)N(C)C(=O)C3N2NC(=O)OC(C)(C)C)o1 (centres undefined) | 3.49 (inactive) | 0.789 | 0.926 | -1.46 (inactive) | -0.0792 (inactive) | -0.0828 (inactive)
C=CCN1C(=O)[C@]2(O[C@H](CCO)[C@@H]([Si](C)(C)c3ccc(OC)cc3)[C@@H]2C)c2cc(NC(=O)[C@H](C)O)ccc21 | 1.46 (inactive) | 0.822 | -2.74 | -5.5 (inactive) | 1.42 (inactive) | 0.436 (inactive)
O=C1C2C=CC(C(O)c3ccc(-c4ccccc4)s3)N(n3cnnc3)C2C(=O)N1Cc1ccccc1 (centres undefined) | -0.457 (inactive) | 0.951 | -0.802 | -2.98 (inactive) | -0.295 (inactive) | -0.514 (inactive)
CCC(CC)C(O)C1C=CC2C(=O)N(c3ccccc3)C(=O)C2N1Nc1ccc(C#N)cc1 (centres undefined) | 0.132 (inactive) | 0.799 | 0.324 | -1.39 (inactive) | 0.288 (inactive) | 0.192 (inactive)
CC(C)(C)OC(=O)CC[C@@]1(C(=O)O)N=C(c2ccc(OCCCO)cc2)O[C@@H]1c1ccccc1N=[N+]=[N-] | 1.37 (inactive) | -0.333 | 0.603 | -5.2 (inactive) | -0.157 (inactive) | -0.51 (inactive)
CC(C)OC(=O)CC(=O)CC(O)c1ccc(C#N)cc1 (centres undefined) | 3.17 (inactive) | 0.21 | 0.393 | -0.306 (inactive) | -1.26 (inactive) | -1.44 (inactive)
C[C@]1(C(=O)NCc2ccccc2)c2ccccc2C(=O)N(Cc2ccc(OC(F)(F)F)cc2)[C@H]1c1ccc(CO)cc1 | 0.379 (inactive) | 0.317 | -2.01 | -3.67 (inactive) | -0.347 (inactive) | -0.341 (inactive)
CCCN1C(=O)[C@]2(COC(c3ccc(OCCCO)cc3)=N2)Cc2ccccc21 | 1.71 (inactive) | 0.42 | -0.755 | -6.01 (inactive) | -0.0155 (inactive) | 0.239 (inactive)

Structure (SMILES) | composite z-score [1] | composite z-score (XIP peptide (Xip251-270)) | z-score [2] | z-score [3] | z-score [4] | z-score [5]
O=C(O)[C@H]1C[C@H]2C(=O)NCC(=O)N2[C@H]1c1ccc(O)cc1 | 0.267 (inactive) | -0.212 | 0.137 | -0.43 (inactive) | 0.0056 (inactive) | 0.0301 (inactive)
CCOC(=O)C1=CCC(c2ccc([N+](=O)[O-])cc2)N(S(=O)(=O)c2ccc(C)cc2)C1 (centres undefined) | -0.15 (inactive) | 0.27 | -1.3 | -1.24 (inactive) | -0.021 (inactive) | 0.144 (inactive)
NC(=O)NCC#Cc1ccc2c(c1)[C@]1(C(=O)N2)[C@H](C(=O)N2CCCCCCC2)[C@H]2C(=O)O[C@H](c3ccccc3)[C@H](c3ccccc3)N2[C@@H]1c1ccc(OCCO)cc1 | 0.98 (inactive) | 0.246 | -0.922 | -15.8 (active) | 0.109 (inactive) | 0.309 (inactive)
[N-]=[N+]=Nc1ccccc1C[C@]1(C(=O)NCCN2CCOCC2)N=C(c2ccc(OCCCO)cc2)O[C@H]1c1ccccc1 | 0.533 (inactive) | 0.902 | -2.37 | -5.89 (inactive) | 0.184 (inactive) | 0.535 (inactive)
C[C@]1(C(=O)NCc2ccccc2)c2ccccc2C(=O)N(Cc2cc(F)cc(C(F)(F)F)c2)[C@H]1c1ccc(CO)cc1 | 0.753 (inactive) | 0.518 | -0.327 | -3.43 (inactive) | -0.603 (inactive) | -0.552 (inactive)
O=C1O[C@H](c2ccccc2)[C@H](c2ccccc2)N2[C@H]1[C@@H](C(=O)O)[C@]1(C(=O)Nc3ccc(C#CC4=CCCCC4)cc31)[C@H]2c1ccc(OCCO)cc1 | 0.4 (inactive) | 0.813 | -0.656 | -5.08 (inactive) | 0.222 (inactive) | -0.0216 (inactive)
CCOC(=O)C1=C[C@@H](CC)N(S(=O)(=O)c2ccc(C)cc2)[C@H]1c1ccccc1 | 0.54 (inactive) | 0.208 | -1.81 | -2.63 (inactive) | 0.553 (inactive) | 0.54 (inactive)
COC(=O)c1ccc(C(O)C2C=CC3C(=O)N(c4ccccc4)C(=O)C3N2Nc2ccc(C#N)cc2)o1 (centres undefined) | 0.324 (inactive) | 0.37 | 0.229 | -3.24 (inactive) | -0.645 (inactive) | -0.852 (inactive)
O=c1oc(-c2ccccc2)nc2cc(Br)ccc12 | -0.208 (inactive) | -0.0114 | 1.64 | 4.46 (inactive) | 0.208 (inactive) | 0.0639 (inactive)
COCCOC(=O)N1C(=O)[C@@]2(c3cc(C#CCNC(N)=O)ccc31)[C@H](c1ccc(OCCO)cc1)N1[C@H](c3ccccc3)[C@H](c3ccccc3)OC(=O)[C@H]1[C@@H]2C(=O)N1CCc2cc(OC)c(OC)cc2C1 | -0.254 (inactive) | 0.229 | -0.605 | 1.91 (inactive) | -0.102 (inactive) | 0.15 (inactive)
O=C1O[C@@H](c2ccccc2)[C@@H](c2ccccc2)N2[C@@H](c3ccc(O)cc3)[C@]3(C(=O)Nc4ccc(C#CC5(O)CCCCCC5)cc43)[C@@H](C(=O)N3CCCCCCC3)[C@H]12 | 1.51 (inactive) | 0.855 | -0.667 | 1.7 (inactive) | -0.129 (inactive) | -0.0414 (inactive)
COCCOC(=O)N1C(=O)[C@@]2(c3cc(C#CCNC(N)=O)ccc31)[C@H](C(=O)N1CCc3cc(OC)c(OC)cc3C1)[C@H]1C(=O)O[C@H](c3ccccc3)[C@H](c3ccccc3)N1[C@@H]2c1ccc(OCCO)cc1 | 0.034 (inactive) | 0.616 | -1.3 | 1.53 (inactive) | -0.184 (inactive) | -0.0927 (inactive)
CC(C)Cc1ccc(CN2CC[C@@H](NS(=O)(=O)c3ccccc3)C2)cc1 | -0.479 (inactive) | 0.0054 | -0.438 | -4.79 (inactive) | -0.853 (inactive) | -1.1 (inactive)
COc1ccccc1CN1C(=O)c2ccccc2[C@@H](C(=O)NCCN2CCOCC2)[C@@H]1c1ccc(CO)cc1 | -0.0758 (inactive) | 0.853 | -1.86 | -4.64 (inactive) | 0.193 (inactive) | 0.531 (inactive)
[N-]=[N+]=NCc1ccccc1[C@@H]1OC(c2ccc(OCCCO)cc2)=N[C@]1(Cc1ccccc1)C(=O)N1CCCCC1 | 0.34 (inactive) | 0.654 | -2.23 | -3.35 (inactive) | -0.837 (inactive) | -0.726 (inactive)
CC(C)NC(=O)[C@@H]1c2ccccc2C(=O)N(Cc2ccccc2)[C@H]1c1ccc(CO)cc1 | 0.747 (inactive) | -0.138 | -0.679 | -2.9 (inactive) | -0.0443 (inactive) | 0.0197 (inactive)
N#Cc1ccc(NN2C(C(O)c3cccs3)C=CC3C(=O)N(c4ccccc4)C(=O)C32)cc1 (centres undefined) | 0.529 (inactive) | 0.477 | 0.407 | -2.34 (inactive) | 0.0213 (inactive) | -0.548 (inactive)
